Assay results as given in PubChem BioAssay (NCI).
About 83,000 compounds went through this panel and 20% of them were active in at least one assay; those are over-represented in the sample as a whole.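 Growth was measured after 48 h exposure to one concentration of compound in 96-well plates. Values under 10 count as active.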 Active and inactive are the calls of the source.

Columns and labels:
Experiment in all cases: NCI-60 one-dose screen, 48 h (100 = growth as untreated, 0 = no growth, -100 = all killed)
Conditions in all cases: 10 µM unless noted
[1] = tested on: NCI-H23 lung
[2] = tested on: NCI-H226 lung
[3] = tested on: NCI-H322M lung
[4] = tested on: HOP-62 NSCLC
[5] = tested on: NCI-H460 lung
[6] = tested on: HOP-92 NSCLC
[7] = tested on: NCI-H522 lung
[8] = tested on: A549/ATCC NSCLC
[9] = tested on: 786-0 renal

Measured: growth

Cc1ccc(Nc2ccc(Nc3ccc(C)cc3S(=O)(=O)O)c3c2C(=O)c2ccccc2C3=O)c(S(=O)(=O)O)c1
inactive: [1] 97.2% | [2] 96.9% | [3] 90% | [4] 107% | [5] 102% | [6] 99% | [7] 93.3% | [8] 112% | [9] 111%

COc1cc(NC(=O)c2cc(O)c(CC=C(C)C)c(O)c2)cc2c1O[C@]1(C)CC[C@@H](O)C(C)(C)[C@H]1C2
active: [6] -0.592% | [7] 8.19% | [9] 1.24%
inactive: [1] 39% | [2] 79.4% | [3] 67.9% | [4] 31.4% | [5] 27.2% | [8] 40.3%

OC(COc1cccc2ccccc12)CN1CCN(c2ccccc2)CC1 (stereo unspecified)
inactive: [1] 87.3% | [2] 99.1% | [3] 99.7% | [4] 90.4% | [5] 106% | [6] 77.6% | [7] 101% | [8] 102% | [9] 94.2%

COc1ccc(/C(C)=C(\c2ccc(Cl)cc2)c2ccc(OCCN(C)C)cc2)cc1F
inactive: [1] 86.7% | [2] 95.5% | [3] 77.4% | [4] 64.8% | [5] 22.2% | [6] 65.6% | [7] 87.5% | [8] 59% | [9] 62.9%

O=C(/C=C/C12c3ccccc3C(c3ccccc31)C1C(=O)N(c3ccccc3)C(=O)C12)c1ccccc1 (stereo unspecified)
active: [1] 5.23% | [2] -27.4% | [5] -41.3% | [6] -6.42% | [9] 3.15%
inactive: [3] 12.9% | [4] 28.7% | [7] 16.7% | [8] 20.5%

Cc1cnc(Nc2ccc(OCCN3CCCC3)cc2)nc1NCc1ccco1
inactive: [1] 70.9% | [2] 45.8% | [3] 81.9% | [4] 60.4% | [5] 72.8% | [6] 54.8% | [7] 70.1% | [8] 76.3% | [9] 60.7%

Cc1nc(Nc2ccc(NC(=S)Nc3ccccc3)cc2)nc2nc(SCc3ccccc3)[nH]c(=O)c12
inactive: [1] 101% | [2] 82.6% | [3] 173% | [4] 95.2% | [5] 107% | [6] 82.4% | [7] 40.5% | [8] 57.9% | [9] 99.1%

N[C@@H]1CCC[C@H]1NCCCCN1C(=O)c2cccc3cccc(c23)C1=O
inactive: [1] 80.4% | [2] 91.9% | [3] 64.4% | [4] 81.9% | [5] 59.8% | [6] 48% | [7] 65.8% | [8] 67.4% | [9] 58%

CC(=O)c1cc2c(o1)C(=O)c1ccccc1C2=O
active: [1] -33.2% | [2] -59.1% | [3] -92.7% | [4] -57.9% | [5] -71.8% | [6] -9.05% | [7] -56.8% | [8] -44.4% | [9] -93.4%

Clc1ccc(-c2nnc(Cn3ccnc3)o2)cc1
inactive: [1] 93.9% | [2] 102% | [3] 113% | [4] 89.3% | [5] 112% | [6] 132% | [7] 115% | [8] 100% | [9] 94%

Cc1nc(Nc2ccccn2)sc1C(=O)/C=C/c1ccc(Br)cc1
inactive: [1] 88.3% | [2] 85.6% | [3] 80% | [4] 63.4% | [5] 92% | [6] 96.3% | [7] 61.5% | [8] 86.2% | [9] 96.9%

O=C(Nc1ccccn1)[C@H](O)[C@@H](O)C(=O)N1CCOCC1
inactive: [1] 106% | [2] 95.3% | [3] 115% | [4] 104% | [5] 105% | [6] 106% | [7] 102% | [8] 99.6% | [9] 107%

COc1cc(-c2ncn(/C=C\c3nnco3)n2)cc(C(F)(F)F)c1
active: [2] -0.243% | [3] 8.72% | [5] 0.25% | [7] -11.4% | [9] 5.1%
inactive: [1] 26.6% | [4] 39.8% | [6] 61.4% | [8] 16.7%

CCOC(=O)c1nnn(-c2ccccc2)c1C1=CN(C)CCC1
inactive: [1] 92.8% | [2] 102% | [3] 95.8% | [4] 99.6% | [5] 104% | [6] 108% | [7] 86.7% | [8] 99.6% | [9] 97.3%

N=C(N)c1ccc(-c2ccc(-c3ccc(Cl)cc3Cl)o2)cc1
inactive: [2] 93.7% | [6] 45.3%
active: [1] 3.61% | [3] -53.9% | [4] -12.1% | [5] -65.7% | [7] 1.99% | [8] -46.5% | [9] -86%

COc1ccc(-c2nnc(SCC(=O)NC3=NN=C(c4ccccc4)CS3)o2)cc1
inactive: [1] 103% | [2] 93.8% | [3] 102% | [4] 86.2% | [5] 101% | [6] 98.5% | [7] 93.3% | [8] 74.7% | [9] 101%

COc1ccc(CN2C(=O)/C(=C\c3cc(OC)c(OC)c(OC)c3)c3ccccc32)cc1
active: [1] -8.08% | [4] -33% | [5] -53% | [6] 0.884% | [7] -54.1% | [8] 9.31% | [9] 1.15%
inactive: [2] 11.8% | [3] 19.6%

CCN(CC)CCCNC(=O)c1ccc(N)cc1
inactive: [1] 101% | [2] 101% | [3] 94.7% | [4] 98.5% | [5] 103% | [6] 101% | [7] 101% | [8] 105% | [9] 100%

C/C(=N\NC(=O)Cn1c(-c2ccc(S(C)(=O)=O)cc2)nc2cc(Cl)ccc21)c1ccc(Cl)cc1
inactive: [1] 83% | [2] 79% | [3] 86% | [4] 80.9% | [5] 82.8% | [6] 86.2% | [7] 74.9% | [8] 66.7% | [9] 92.1%

CNC(=O)c1c(NC(=O)c2ccc(C(C)(C)C)cc2)sc2c1CCC(=O)C2
active: [1] 6.65% | [2] -2.45% | [5] 1.8% | [6] -22.3% | [7] -37%
inactive: [3] 35.4% | [4] 17% | [8] 15.8% | [9] 29.3%

CSc1nc(N)c(CNC(C)c2ccccc2)c(=O)n1C (stereo unspecified)
inactive: [1] 97.4% | [2] 91.4% | [3] 169% | [4] 95% | [5] 105% | [6] 89% | [7] 94.3% | [8] 97.7% | [9] 90.2%

Cc1[nH]c(-c2nc3ccccc3[nH]2)c(C)c1C(=O)NNc1ccc(Cl)cc1
inactive: [1] 91% | [2] 84.1% | [3] 89.6% | [4] 98.7% | [5] 103% | [6] 90.6% | [7] 80.9% | [8] 93.1% | [9] 94.7%

CC(C)(C)c1ccc(C(=O)Nc2sc3c(c2C(N)=O)CCC(=O)C3)cc1
inactive: [2] 30.8% | [3] 62.6% | [4] 26.5% | [8] 15.1% | [9] 23.8%
active: [1] -15% | [5] -10.7% | [6] -22.7% | [7] -10.2%

CSc1nc2sc3cc(Cl)ccc3n2c(=N)c1C#N
inactive: [1] 82.2% | [2] 57% | [3] 107% | [4] 119% | [5] 92.7% | [6] 77% | [7] 94.3% | [8] 62.3% | [9] 47.6%

Cc1cnc(Nc2ccc(N3CCN(C)CC3)cc2)nc1Nc1ccc(Cl)c(NS(=O)(=O)C(C)(C)C)c1
active: [2] 7.11% | [6] -27.8% | [7] -28.8% | [8] -26.1% | [9] -30.4%
inactive: [1] 18.9% | [3] 37.2% | [4] 14.1% | [5] 20.5%

CCN(CC)N=Nc1nn(C(=O)Nc2ccc(Cc3ccccc3)cc2)c2ccc(Cl)cc12
inactive: [1] 90.4% | [2] 84% | [3] 82.5% | [4] 86.9% | [5] 25.7% | [6] 102% | [7] 67.3% | [8] 67.7% | [9] 59.5%

CC(C)N(CCOC(=O)Nc1ccccc1Cl)C(C)C
inactive: [1] 105% | [2] 86.3% | [3] 102% | [4] 93.3% | [5] 103% | [6] 84.4% | [7] 78.6% | [8] 98.4% | [9] 98.8%

O=[N+]([O-])c1ccc(-c2cc3c(Nc4ccc(Sc5nc6ccccc6s5)c(Cl)c4)ncnc3s2)cc1
inactive: [1] 19.9% | [2] 76.2% | [3] 55.5% | [4] 36.1% | [5] 11.8% | [6] 56.6% | [7] 30% | [8] 18.5% | [9] 61.6%

O=C1C(Cl)C(c2ccccc2Cl)N1n1cnnc1 (stereo unspecified)
inactive: [1] 101% | [2] 102% | [3] 93.5% | [4] 73.5% | [5] 101% | [6] 91.1% | [7] 92.9% | [8] 91.1% | [9] 97.1%
